Consider 24 molecules from PubChem BioAssay (NCATS).

Inconclusive results are not listed. Activity calls are given as the source filed them. The call rests on the fitted dose curve; in most records, active means well fitted inhibition curve with a large enough effect in the repeat runs; inconclusive means weak or mixed curves; inactive means no such curve, though single readings can be large or run the other way.
Potency means the concentration at half of the fitted maximal effect.

Chain of Cytochrome P450 2C9 (Homo sapiens) (P11712 whole entry, looked up): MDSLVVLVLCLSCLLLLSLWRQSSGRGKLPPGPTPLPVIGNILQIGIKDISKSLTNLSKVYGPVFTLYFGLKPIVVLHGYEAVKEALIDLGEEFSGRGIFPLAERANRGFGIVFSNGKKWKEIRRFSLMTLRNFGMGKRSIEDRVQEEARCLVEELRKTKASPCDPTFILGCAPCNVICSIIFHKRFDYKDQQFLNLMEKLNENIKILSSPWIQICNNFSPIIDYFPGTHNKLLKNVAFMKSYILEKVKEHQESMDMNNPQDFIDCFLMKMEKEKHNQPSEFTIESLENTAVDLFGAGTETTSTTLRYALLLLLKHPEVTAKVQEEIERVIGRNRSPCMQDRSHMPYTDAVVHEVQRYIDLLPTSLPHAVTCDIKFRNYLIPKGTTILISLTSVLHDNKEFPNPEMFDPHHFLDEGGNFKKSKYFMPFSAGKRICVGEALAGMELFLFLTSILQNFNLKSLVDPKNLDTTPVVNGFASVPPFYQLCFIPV
Chain of Cytochrome P450 3A4 (Homo sapiens) (P08684 whole entry, looked up): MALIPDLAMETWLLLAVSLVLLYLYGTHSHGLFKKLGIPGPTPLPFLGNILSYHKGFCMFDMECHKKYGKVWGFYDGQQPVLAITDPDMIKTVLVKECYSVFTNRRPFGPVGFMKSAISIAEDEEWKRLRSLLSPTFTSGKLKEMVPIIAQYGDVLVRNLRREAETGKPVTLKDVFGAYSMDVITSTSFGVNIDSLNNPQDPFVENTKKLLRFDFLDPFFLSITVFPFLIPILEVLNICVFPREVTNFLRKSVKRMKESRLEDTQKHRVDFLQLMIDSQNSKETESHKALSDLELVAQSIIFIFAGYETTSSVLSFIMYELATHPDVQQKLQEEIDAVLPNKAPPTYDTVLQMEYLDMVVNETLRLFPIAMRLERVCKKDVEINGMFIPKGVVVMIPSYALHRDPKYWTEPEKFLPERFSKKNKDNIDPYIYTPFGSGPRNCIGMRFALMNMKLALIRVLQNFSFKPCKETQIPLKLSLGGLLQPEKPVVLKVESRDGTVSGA

The first assay concerns the target Cytochrome P450 3A4 (Homo sapiens) (UniProt P08684). Briefly: Cytochrome P450 family 3 subfamily A member 4 (CYP3A4) small molecule antagonists: luciferase qHTS assay (AID 1645841). Further: nearly all actives have a fitted effect of over 45% in size. Conditions: P450-Glo CYP3A4 enzyme assay, luciferin luminescence; series mostly up to 57.4 µM. The method, boiled down:
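P450-Glo CYP3A4 enzyme with proluciferin substrate preincubated 10 min with compound at room temperature, then NADPH regeneration 1 h. Luciferin detection reagent added for 20 min; luminescence recorded. Ketoconazole positive control.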
Consider `OC[C@H]1O[C@@H]2O[C@H]3[C@H](O)[C@@H](O)[C@@H](O[C@H]4[C@H](O)[C@@H](O)[C@@H](O[C@H]5[C@H](O)[C@@H](O)[C@@H](O[C@H]6[C@H](O)[C@@H](O)[C@@H](O[C@H]7[C@H](O)[C@@H](O)[C@@H](O[C@H]1[C@H](O)[C@@H]2O)O[C@@H]7CO)O[C@@H]6CO)O[C@@H]5CO)O[C@@H]4CO)O[C@@H]3CO`, for which the Potency entry was “inactive”.
On to `CC(C)OCc1cc(CN2CCN(c3ccccc3)CC2)c(O)c2ncccc12`, for which the Potency result was “inactive”.
Turning to `Cc1ccc(-n2nc3c(N4CCCC(C(=O)NCc5ccccc5C)C4)nnc(C)c3c2C)cc1` (centres undefined), the Potency is 1.69 µM (active).
With `C[S+](=O)([O-])Nc1ccc(-c2ccc3nc(-c4ccc(OC(F)(F)F)cc4)[nH]c3c2)cc1`, the Potency entry was “inactive”.
On the same count and under the same terms, next, `CN[C@H](CC(C)C)C(=O)N[C@H]1C(=O)N[C@@H](CC(N)=O)C(=O)N[C@H]2C(=O)N[C@H]3C(=O)N[C@H](C(=O)N[C@H](C(=O)O)c4cc(O)cc(O)c4-c4cc3ccc4O)[C@H](O)c3ccc(c(Cl)c3)Oc3cc2cc(c3O[C@@H]2OC(CO)[C@@H](O)[C@H](O)[C@@H]2O[C@H]2C[C@](C)(N)[C@H](O)[C@H](C)O2)Oc2ccc(cc2Cl)[C@H]1O` (some centres undefined): “inactive”; `CCc1ccc(CNC(=O)C2CCCN(c3nnc(C)c4c(C)n(-c5ccccc5)nc34)C2)cc1` (centres undefined): 1.9 µM (active); `Cc1ccc(Nc2nc3nonc3nc2Nc2cccc(C(F)(F)F)c2)cc1Cl`: “inactive”.
With `O=C(O)CN(CC(=O)O)Cc1cc2c(-c3ccccc3C(=O)O)c3cc(CN(CC(=O)O)CC(=O)O)c(=O)cc-3oc2cc1O`, the Potency result was “inactive”.
For `C[S+](=O)([O-])Nc1ccc(-c2ccc3nc(-c4cccc(OC(F)(F)F)c4)[nH]c3c2)cc1`, the Potency entry is “inactive”.

A further assay deals with Cytochrome P450 2C9 (Homo sapiens) (UniProt P11712). Briefly: Cytochrome P450 family 2 subfamily C member 9 (CYP2C9) small molecule antagonists: luciferase biochemical (cell-free) qHTS assay (AID 1645842). Further: nearly all actives have a fitted effect of over 55% in size. Conditions: P450-Glo CYP2C9 enzyme assay, luciferin luminescence; series mostly up to 57.4 µM. Summed up:
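Luminescence, after 20 min with luciferin detection reagent, reflected CYP2C9 turnover during a 1 h NADPH-driven reaction at 37C. Enzyme-substrate mix contained 0.4% bovine serum albumin and was preincubated with compound 10 min at room temperature.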
(In general: Quantitative high-throughput screening tests each substance at several concentrations.)
Take `COc1ccc2c(c1)CCc1sc(NC(=O)c3cccc(Br)c3)nc1-2`: the Potency was 5.35 µM (active).
As for `CCN(CC)S(=O)(=O)c1ccc2c(c1)nc(CN(C)C(=O)Nc1cccc(Cl)c1)n2C`, the Potency was 0.849 µM (active).
Still for that read-out and setting: next, `OC[C@H]1O[C@@H]2O[C@H]3[C@H](O)[C@@H](O)[C@@H](O[C@H]4[C@H](O)[C@@H](O)[C@@H](O[C@H]5[C@H](O)[C@@H](O)[C@@H](O[C@H]6[C@H](O)[C@@H](O)[C@@H](O[C@H]7[C@H](O)[C@@H](O)[C@@H](O[C@H]1[C@H](O)[C@@H]2O)O[C@@H]7CO)O[C@@H]6CO)O[C@@H]5CO)O[C@@H]4CO)O[C@@H]3CO`: “inactive”.
As to `COc1ccc(NC(=O)CSc2oc(-c3cccs3)nc2S(=O)(=O)c2ccc(Br)cc2)c(OC)c1`, the Potency was 0.477 µM (active).
Regarding `COc1ccc(NC(=O)c2nc(SCc3ccc(F)cc3)ncc2Cl)cc1`, the Potency was 3.38 µM (active).
Still for that read-out and setting: next, `COc1ccccc1NC(=O)c1oc2ccccc2c1NC(=O)c1ccccc1C(F)(F)F`: 2.68 µM (active).
For the molecule `Cc1ccc(-n2nc3c(N4CCCC(C(=O)NCc5ccccc5C)C4)nnc(C)c3c2C)cc1` (centres undefined), the Potency is 2.68 µM (active).
The same measure, in the same setting: then `CCOC(=O)c1ccc(NC(=O)c2cc(=O)c3ccc(C)c(C)c3o2)cc1`, with “inactive”; and `Cc1ccc(-n2c(SCc3ccccc3C)nc3[nH]ncc3c2=O)cc1C`, with 21.3 µM (active); and `CNS(=O)(=O)c1ccc(Cc2c(-c3cccc(-c4ccccc4)c3)[nH]n(-c3nc(C(=O)O)cs3)c2=O)cc1`, with 21.3 µM (active).
Same read-out and setting: then `COc1cc(C(=O)NC(c2ccccc2Cl)c2cc(Cl)c3cccnc3c2O)cc(OC)c1OC` (centres undefined), with 15.1 µM (active).
Consider `CCc1ccc(CNC(=O)C2CCCN(c3nnc(C)c4c(C)n(-c5ccccc5)nc34)C2)cc1` (centres undefined), for which the Potency is 8.49 µM (active).
Regarding `COc1ccccc1Cn1cc(C(=O)c2ccc(Cl)cc2)c(=O)c2cc3c(cc21)OCCO3`, the Potency is 2.68 µM (active).
As to `Cc1ccc(NC(=O)Cn2c(=O)n(CCC(=O)NCc3ccc4c(c3)OCO4)c(=O)c3sccc32)c(C)c1`, the Potency was 2.13 µM (active).
For the molecule `Cc1ccc(Nc2nc3nonc3nc2Nc2cccc(C(F)(F)F)c2)cc1Cl`, the Potency is 5.35 µM (active).
On to `O=C(O)CN(CC(=O)O)Cc1cc2c(-c3ccccc3C(=O)O)c3cc(CN(CC(=O)O)CC(=O)O)c(=O)cc-3oc2cc1O`, for which the Potency result was “inactive”.
For the molecule `Cc1cc(O)c(Cl)c(C)c1Cl`, the Potency entry is “inactive”.
Still for that read-out and setting: next, `COc1ccc2c(CNCCc3ccccc3OC)c(C(=O)O)n(Cc3ccc(F)cc3Cl)c2c1`: 12 µM (active); `COCCCNC(=O)C(=O)Nc1c2c(nn1-c1cccc(Cl)c1)CSC2`: 8.49 µM (active).
As for `NC(=O)c1ccc(Cc2c(-c3cccc(-c4ccccc4)c3)[nH]n(-c3nc(C(=O)O)cs3)c2=O)cc1`, the Potency is 26.8 µM (active).
